# PfM18AAP inh-1: PfM18AAP inhibitors, malaria aminopeptidase, primary screen, biochemical, QFRET, recombinant enzyme | AID 1822, 2009 | H-Glu-NHMec fluorogenic cleavage | inhibition, % at 7.35 µM | 290,000 compounds, 1.2% hits;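 active = inhibition above the campaign mean inhibition over all tested compounds plus 3 SD, cut at about 28% in these data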;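 note: 0% = plate median of test compound wells and 100% = 2 mM ZnCl2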
# GC-B act: human GC-B receptor activators, primary screen, HEK293 GC-B cells, cGMP TR-FRET, EC30 CNP. Atrial natriuretic peptide receptor 2 (Homo sapiens), P20594. activation, % at 10 µM. 0% at EC30 CNP, 100% saturating CNP. 370,000 compounds, 0.11% hits;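 active = activation at 10 µM reaching about 35% in either raw or pattern-adjusted values, limit read from the data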
# PLC-beta3 inh: human PLC-beta3 inhibitors, primary screen, biochemical, fluorescence. 1-phosphatidylinositol 4,5-bisphosphate phosphodiesterase beta-3 (Homo sapiens), Q01970. Purified PLC-beta3, fluorogenic substrate. inhibition, % at 12.2 µM. 370,000 compounds, 0.18% hits. AID 720704, 2013; in the data active = inhibition above about 11%;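 note: 0% = median of compound wells on plate and 100% = full blocker control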
# PLCg1 inh: PLC-gamma1 enzyme inhibitors, primary screen, biochemical, fluorescence, purified enzyme; 1-phosphatidylinositol 4,5-bisphosphate phosphodiesterase gamma-1 (Homo sapiens), P19174; fluorogenic substrate; inhibition, % at 12.2 µM; 370,000 compounds, 0.84% hits; AID 720700, 2013; in the data active = inhibition above about 9.5%
# Rce1 inhib: yeast Rce1p protease inhibitors, primary screen, biochemical, fluorescence, cell-free homogeneous. calls only. CAAX prenyl protease 2 (Saccharomyces cerevisiae (strain ATCC 204508 / S288c)), Q03530. yeast membranes, quenched prenylated peptide cleavage fluorescence. AID 2563, 2010. 290,000 compounds, 0.27% hits;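 active = fall in fluorescence gain of 50% or more versus controls, with final raw signal at or below 3038400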;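 note: plate controls were neutral control wells for no effect and wells lacking membranes for full effect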
# Target sequence (Q03530 whole entry, looked up): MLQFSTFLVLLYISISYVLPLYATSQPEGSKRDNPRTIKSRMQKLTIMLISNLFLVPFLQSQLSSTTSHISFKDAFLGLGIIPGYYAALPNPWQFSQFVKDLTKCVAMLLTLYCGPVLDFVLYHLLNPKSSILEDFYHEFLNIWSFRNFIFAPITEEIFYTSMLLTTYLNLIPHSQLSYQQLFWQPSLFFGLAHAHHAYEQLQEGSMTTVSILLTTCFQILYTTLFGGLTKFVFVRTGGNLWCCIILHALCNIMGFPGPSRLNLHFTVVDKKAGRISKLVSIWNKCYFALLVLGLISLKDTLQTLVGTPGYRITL
# NPR1 activator: GC-A stimulated cGMP production enhancers – HEK293 GC-A cells, cGMP TR-FRET, EC30 ANP, primary screen. 0% at EC30 ANP, 100% saturating ANP. activation, % at 10 µM. 370,000 compounds, 0.14% hits; in the data active = activation above about 40%
# PfM18AAP inh-2: PfM18AAP inhibitors, malaria aminopeptidase, confirmation, biochemical, QFRET, recombinant enzyme, triplicate | shares compounds with PfM18AAP inh-1 | H-Glu-NHMec fluorogenic cleavage | inhibition, % at 7.35 µM | 2,400 compounds, 28% hits | AID 2170, 2009;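 active = mean inhibition over replicate wells above the hit cutoff set for the earlier primary screen, cut at about 29% in these data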;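 note: 0% = median of test compound wells and 100% = 2 mM ZnCl2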
# CTSL1 confirm: cathepsin L1 inhibitors, retest, confirmation, counter-screen for PFM18AAP inhibitor project, biochemical, QFRET, triplicate; shares compounds with PfM18AAP inh-1; purified cathepsin L1, Z-Leu-Arg-MCA fluorescence; inhibition, % at 5.96 µM; 2,400 tested, under 10 active;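 active = average inhibition across replicates above the hit cutoff set in the earlier primary screen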;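 note: 0% = median of test compound wells and 100% = Z-Phe-Ala-diazomethylketone 1 µM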
# Starred values were filed as active, the others as inactive; i = inactive; . = no result shown. Most compounds without a hit are left out; they make up all but 2.2% or so of the library.
SMILES,PfM18AAP inh-1,GC-B act,PLC-beta3 inh,PLCg1 inh,Rce1 inhib,NPR1 activator,PfM18AAP inh-2,CTSL1 confirm
Cc1cc(N2CCN(C(=O)Oc3ccc(C(F)(F)F)cc3)CC2)c2ccccc2n1,.,1.0,1.5,-0.7,.,-3.5,.,.
COc1ccc(Oc2c(Br)cnn(Cc3cccc4ccccc34)c2=O)cc1,.,-15.5,-1.5,-1.9,.,-23.9,.,.
CN(C)CCN(Cc1cc2cc3c(cc2[nH]c1=O)OCO3)C(=S)NCC1CCCO1 (stereo not drawn),-1.0,-2.3,-30.1,-29.6,i,-1.9,.,.
COC(=O)c1ccc(C(=O)OC)c(=O)[nH]1,17.7,5.2,-128.8,-88.2,i,3.8,-61.9,2.6
CN1CC(=O)N2[C@@H](C[C@]3(c4c[nH]c5ccccc45)c4ccccc4N(S(=O)(=O)c4ccccc4)[C@H]23)C1=O,.,-9.1,-4.7,-2.7,.,-3.0,.,.
O=C(CNC(=O)c1ccc(Cl)cc1)OCN1C(=O)c2ccccc2C1=O,.,-7.6,9.1,5.7,.,5.6,.,.
O=C(Nn1cnnc1)c1ccc(F)cc1,32.4*,3.8,-3.4,0.9,i,-1.1,15.6,1.0
O=C(Nn1cnnc1)c1cc(-c2cccc(Br)c2)nc2ccccc12,60.7*,1.9,-18.6,-11.4,i,-1.8,57.1*,2.4
CC(=O)c1sc2nsc(SCCN3CCCC3)c2c1N,32.0*,5.5,-22.9,-8.2,i,2.6,-38.9,0.0
Cc1cc(=O)[nH]c(SCC(=O)NNC(=O)Cc2ccccc2)n1,35.5*,-4.7,-1.3,-0.3,i,-2.5,2.2,-4.8
CC(=O)N(c1ccc2oc(=O)sc2c1)S(=O)(=O)c1cccc2cccnc12,13.9,3.6,-6.5,-1.0,i,6.3,.,.
CN(C)/C=C1\NC(=S)N(c2ccc(Cl)cc2)C1=O,67.5*,1.1,4.9,2.4,.,-1.6,44.1*,1.7
O=c1c(OC2OC(CO)C(O)C(O)C2O)c(-c2ccc(O)c(O)c2)oc2cc(O)cc(O)c12 (stereo not drawn),61.8*,-8.2,2.7,3.8,i,-2.3,45.9*,0.8
Cn1c(N/N=C/c2c[nH]c3ccccc23)nc2ccccc21,54.0*,-7.6,-13.2,-7.7,i,-7.0,7.1,5.3
Cc1ccc(C(=O)N/N=C/C2=Cc3ccccc3OC2C)cc1 (stereo not drawn),-7.3,0.3,-447.1,-399.8,i,1.2,.,.
CCOC(=O)N1CCN(c2ccc(O)cc2)CC1,38.8*,1.2,0.2,-4.4,i,-3.4,-9.7,3.6
C[C@H]1[C@@H](NC(=O)/C=C/c2ccccc2)CC[C@@]23CCCN2C(=O)CCC[C@@H]13,.,-0.9,1.9,-1.2,.,-2.0,.,.
CCCCC(=O)N[C@H]1CC[C@@]23CCCN2C(=O)CCC[C@H]3[C@H]1C,.,-4.0,0.3,-2.0,.,1.3,.,.
COc1cc(OC)cc(C(=O)/C=C2\Sc3ccccc3N2C)c1,46.7*,-7.0,-7.9,-11.3,i,-2.7,-47.6,0.3
Cc1ccc(-c2nnc(SCC(=O)NNC(=S)Nc3ccccc3)n2C2CCCCC2)cc1,.,-5.3,0.1,1.1,.,3.4,.,.
Cc1cc(C(=O)CSc2ncn[nH]2)c(C)n1-c1cccc(S(=O)(=O)N2CCOCC2)c1,45.8*,-4.9,1.9,-3.6,i,0.7,24.4,4.7
CCOc1ccc(NC(=O)c2cc(-c3ccc(Cl)cc3)nc3ccccc23)cc1,.,9.2,3.1,2.5,.,-3.2,.,.

# Screening results from PubChem BioAssay.
